Several values for one entry are separate records, joined by “and”; a condition that tells them apart may be missing. Equal entries are not always repeated. Records with an inconclusive call do not appear. Some compounds were tested as several samples or in several runs, with calls that do not always agree. Activity calls are given as the source filed them. Rule for the calls: active = hit-call score of the fitted dose curve at least 0.9, where 1 is the maximum; inconclusive = response in the unintended direction; inactive = score below 0.9.
What was measured:
[1] = target: Cellular tumor antigen p53 (Homo sapiens) (UniProt P04637); test: TOX21_p53_BLA_p2_ratio: Tox21 HCT-116 p53 Agonism Beta-lactamase Assay, Ratio, Phase 2 (AID 2283592)
Sequence of Cellular tumor antigen p53 (Homo sapiens) (P04637 whole entry, looked up): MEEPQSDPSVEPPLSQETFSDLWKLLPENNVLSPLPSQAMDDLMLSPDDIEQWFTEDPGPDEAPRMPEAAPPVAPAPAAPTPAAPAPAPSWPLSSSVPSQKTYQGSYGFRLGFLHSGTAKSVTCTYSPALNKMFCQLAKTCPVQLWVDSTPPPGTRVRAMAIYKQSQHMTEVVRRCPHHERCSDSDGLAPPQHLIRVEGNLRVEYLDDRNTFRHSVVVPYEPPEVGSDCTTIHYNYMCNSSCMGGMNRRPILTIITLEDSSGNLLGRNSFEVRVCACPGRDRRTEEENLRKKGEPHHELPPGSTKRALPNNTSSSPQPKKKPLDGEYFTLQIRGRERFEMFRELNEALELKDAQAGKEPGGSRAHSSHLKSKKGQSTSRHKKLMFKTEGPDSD
Outline: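 HCT-116 cells with p53-responsive beta-lactamase reporter, 4000 cells/well, preincubated 5 h, then compound in DMSO (217-fold dilution) for 16 h at 37C. CCF4-AM substrate 2 h at room temperature; 460/530 nm emission ratio fitted upward versus DMSO.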

[2] = target: Cellular tumor antigen p53 (Homo sapiens) (UniProt P04637); test: TOX21_p53_BLA_p3_ratio: Tox21 HCT-116 p53 Agonism Beta-lactamase Assay, Ratio, Phase 3 (AID 2283596)
Outline: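 HCT116 p53-bla cells (4000/well) given compound in DMSO (217-fold dilution) after 5 h, incubated 16 h at 37C. CCF4-AM substrate 2 h at room temperature; 460/530 nm emission ratio, gain fitted against DMSO.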

[3] = TOX21_p53_BLA_p4_viability: Viability Assessment in the Tox21 HCT-116 p53 Agonism Beta-lactamase Assay, Phase 4 (AID 2283597);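 note: hits lower the luminescence signal meaning cytotoxicity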
Outline: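 HCT-116 p53-bla cells, 4000/well, dosed after 5 h attachment and incubated 16 h at 37 °C, 5% CO2. Viability from CellTiter-Glo ATP luminescence after 30 min at room temperature, taken after the beta-lactamase read; loss of signal indicates cytotoxicity.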

[4] = TOX21_p53_BLA_p5_viability: Viability Assessment in the Tox21 HCT-116 p53 Agonism Beta-lactamase Assay, Phase 5 (AID 2283600)
Outline: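 HCT-116 p53 beta-lactamase reporter cells, 4000/well, were exposed to compound (pin transfer, 217-fold dilution) for 16 hours at 37C. Cellular ATP was read by CellTiter-Glo luminescence after 30 min at room temperature.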

[5] = target: Cellular tumor antigen p53 (Homo sapiens) (UniProt P04637); test: TOX21_p53_BLA_p4_ratio: Tox21 HCT-116 p53 Agonism Beta-lactamase Assay, Ratio, Phase 4 (AID 2283601)
Outline: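 HCT-116 p53 beta-lactamase reporter cells (4000/well) preincubated 5 h, then compound (217-fold dilution of DMSO stock) for 16 h at 37C. CCF4-AM substrate added 2 h at room temperature; 460/530 nm emission ratio fitted upward versus DMSO.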

[6] = Tanguay_ZF_120hpf_MORT_legacy: (Legacy) Oregon State University Tanguay Lab 120 Hour Post-fertilization zebrafish Assay for Mortality (AID 2283633);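 for AC50: fitted as increase in binary mortality versus DMSO negative control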
Outline: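 Dechorionated Tropical 5D wild-type zebrafish embryos, one per well from 6 hpf, static exposure in 0.64% DMSO at 28C until 120 hpf. Mortality scored as binary by brightfield microscopy at 24 and 120 hpf.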

[7] = Tanguay_ZF_120hpf_YSE_legacy: (Legacy) Oregon State University Tanguay Lab 120 Hour Post-fertilization zebrafish Assay for Yolk Sac Edema (AID 2283634);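 for AC50: actives raise the incidence of yolk sac edema above the DMSO baseline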
Outline: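 Dechorionated Tropical 5D wild-type zebrafish embryos were exposed statically, one per well, from 6 to 120 hpf at 28C in 0.64% DMSO. Yolk sac edema was scored present/absent by brightfield at 120 hpf, and dead embryos were excluded.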

[8] = Tanguay_ZF_120hpf_AXIS_legacy: (Legacy) Oregon State University Tanguay Lab 120 Hour Post-fertilization zebrafish Assay for Body Axis Malformation (AID 2283635);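 for AC50: potency for an increased fraction of larvae scored with body axis malformation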
Outline: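 Dechorionated wild-type Tropical 5D zebrafish embryos, one per well, statically exposed from 6 hpf to 120 hpf at 28C in 0.64% DMSO final. Body axis malformation scored present/absent by brightfield microscopy at 120 hpf; dead embryos excluded.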

[9] = Tanguay_ZF_120hpf_EYE_legacy: (Legacy) Oregon State University Tanguay Lab 120 Hour Post-fertilization zebrafish Assay for Eye Malformation (AID 2283636);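 note: binary presence or absence of eye malformation scored by brightfield in 120 hpf larvae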
Outline: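 Dechorionated Tropical 5D zebrafish embryos, one per well from 6 hpf, static exposure to 120 hpf at 28C, 0.64% DMSO. Eye malformation scored present/absent by brightfield; dead embryos not scored.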

[10] = Tanguay_ZF_120hpf_SNOU_legacy: (Legacy) Oregon State University Tanguay Lab 120 Hour Post-fertilization zebrafish Assay for Snout Malformation (AID 2283637)
Outline: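 Dechorionated tropical 5D wild-type zebrafish embryos exposed statically from 6 to 120 hpf at 28C, one per well, in 0.64% DMSO. Snout malformation scored as present/absent by brightfield at 120 hpf; dead embryos not scored.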

[11] = Tanguay_ZF_120hpf_JAW_legacy: (Legacy) Oregon State University Tanguay Lab 120 Hour Post-fertilization zebrafish Assay for Jaw Malformation (AID 2283638);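 for AC50: active means more embryos with jaw malformation than DMSO controls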
Outline: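 Dechorionated Tropical 5D wild-type zebrafish embryos, one per well, exposed statically from 6 hpf to 120 hpf at 28C in 0.64% DMSO. Jaw malformation was scored by brightfield microscopy as present or absent. It was not scored in dead embryos.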

[12] = Tanguay_ZF_120hpf_OTIC_legacy: (Legacy) Oregon State University Tanguay Lab 120 Hour Post-fertilization zebrafish Assay for Otic Vesicle Malformation (AID 2283639)
Outline: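 Tropical 5D wild-type zebrafish embryos statically exposed in 0.64% DMSO at 28C until 120 hpf; 5uM trimethyltin chloride as positive control. Otic vesicle malformation scored present/absent by brightfield; dead embryos not scored; gain fitted versus DMSO.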

[13] = Tanguay_ZF_120hpf_PE_legacy: (Legacy) Oregon State University Tanguay Lab 120 Hour Post-fertilization zebrafish Assay for Pericardial Edema (AID 2283640);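 for AC50: potency for increased incidence of pericardial edema versus DMSO baseline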
Outline: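 Tropical 5D wild-type zebrafish embryos were statically exposed until 120 hpf at 28C, with 0.64% DMSO final. Pericardial edema was scored by brightfield as present or absent; endpoints were not scored in dead embryos.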

[14] = Tanguay_ZF_120hpf_BRAI_legacy: (Legacy) Oregon State University Tanguay Lab 120 Hour Post-fertilization zebrafish Assay for Brain Malformation (AID 2283641)
Outline: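 Tropical 5D wild-type zebrafish embryos exposed statically until 120 hpf at 28C, 0.64% DMSO final, sealed and dark. Brain malformation scored present/absent by brightfield at 120 hpf; dead embryos excluded. Trimethyltin chloride 5uM positive control.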

[15] = Tanguay_ZF_120hpf_SOMI_legacy: (Legacy) Oregon State University Tanguay Lab 120 Hour Post-fertilization zebrafish Assay for Somite Malformation (AID 2283647)
Outline: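 Dechorionated Tropical 5D wild-type zebrafish embryos, one per well from 6 hpf, statically exposed at 28C to 120 hpf in 0.64% DMSO; somite malformation scored present/absent by brightfield; trimethyltin 5 uM positive control; dead embryos not scored.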

[16] = Tanguay_ZF_120hpf_PFIN_legacy: (Legacy) Oregon State University Tanguay Lab 120 Hour Post-fertilization zebrafish Assay for Pectoral Fin Malformation (AID 2283648);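 note: each larva judged yes or no for fin defect by brightfield with dead larvae skipped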
Outline: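 Dechorionated Tropical 5D wild-type zebrafish embryos, one per well, statically exposed from 6 to 120 hpf at 28C with 0.64% DMSO final. Pectoral fin malformation scored present/absent by brightfield at 120 hpf; not scored in dead embryos.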

[17] = Tanguay_ZF_120hpf_CFIN_legacy: (Legacy) Oregon State University Tanguay Lab 120 Hour Post-fertilization zebrafish Assay for Caudal Fin Malformation (AID 2283649)
Outline: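 Dechorionated Tropical 5D wild-type embryos, one per well from 6 hpf, static exposure to 120 hpf at 28C in 0.64% DMSO. Caudal fin malformation scored by brightfield as present/absent; not scored in dead embryos.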

[18] = Tanguay_ZF_120hpf_PIG_legacy: (Legacy) Oregon State University Tanguay Lab 120 Hour Post-fertilization zebrafish Assay for Pigmentation Malformation (AID 2283650)
Outline: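 Dechorionated Tropical 5D wild-type embryos, one per well from 6 hpf, statically exposed at 28C in the dark until 120 hpf, 0.64% DMSO final. Pigmentation scored present/absent by brightfield microscopy; dead embryos not scored; fitted versus DMSO.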

[19] = Tanguay_ZF_120hpf_CIRC_legacy: (Legacy) Oregon State University Tanguay Lab 120 Hour Post-fertilization zebrafish Assay for Circulatory Malformation (AID 2283651)
Outline: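 Dechorionated wild-type 5D zebrafish embryos, one per well, statically exposed from 6 to 120 hpf at 28C with 0.64% DMSO; circulatory malformation scored present/absent by brightfield microscopy at 120 hpf, dead embryos excluded.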

[20] = target: Cellular tumor antigen p53 (Homo sapiens) (UniProt P04637); test: TOX21_p53_BLA_p5_ratio: Tox21 HCT-116 p53 Agonism Beta-lactamase Assay, Ratio, Phase 5 (AID 2283599)
Outline: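 HCT-116 p53-bla cells (4000/well) plated 5 h, dosed with compound (217-fold DMSO dilution) for 16 h at 37 C; CCF4-AM substrate 2 h at room temperature. Activity is the 460/530 nm emission ratio (405 nm excitation), fitted in gain-of-signal direction versus DMSO.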

Measured: AC50

CCCCCCCC(=O)OC
inactive: [1] | [2] | [3] | [4] | [5] | [6] | [7] | [8] | [9] | [10] | [11] | [12] | [13] | [14] | [15] | [16] | [17] | [18] | [19]

Nc1nc(Cl)nc2c1ncn2[C@H]1C[C@H](O)[C@@H](CO)O1
active: [1] 271 nM and 790 nM | [2] 468 nM and 960 nM | [20] 455 nM and 793 nM | [5] 244 nM and 886 nM
inactive: [3] | [4] | [6] | [7] | [9] | [10] | [11] | [12] | [13] | [14] | [15] | [16] | [17] | [19]

O=C1OC(c2ccc(O)cc2)(c2ccc(O)cc2)c2ccccc21
inactive: [1] | [2] | [3] | [20] | [4] | [5] | [6] | [7] | [8] | [9] | [10] | [11] | [13] | [15] | [16] | [17] | [18] | [19]

CCCCCCCCCCCCCCOS(=O)(=O)O
active: [3] 73.1 µM | [20] 80.7 µM | [4] 68.3 µM | [5] 78.4 µM | [6] 27.8 µM | [7] 10.8 µM | [8] 31.5 µM | [9] 26.1 µM | [10] 24.7 µM | [11] 42.3 µM | [12] 9.8 µM | [13] 27.7 µM | [14] 10.4 µM | [16] 16.8 µM | [17] 46.9 µM | [18] 9.35 µM
inactive: [1] | [2] | [15] | [19]

Oc1ccccc1O
inactive: [1] | [2] | [20] | [4] | [5] | [6] | [7] | [8] | [9] | [10] | [13] | [15] | [16] | [17] | [18]
active: [3] 70.9 µM and 46.5 µM | [5] 73.5 µM

CCCC[C@H]1CN(CC2CCOCC2)C(=O)OC12CCN(C1(C)CCN(C(=O)c3c(C)ncnc3C)CC1)CC2
inactive: [1] | [2] | [3] | [20] | [4] | [5] | [6] | [7] | [9] | [10] | [11] | [12] | [13] | [14] | [15] | [16] | [17] | [18] | [19]

O=C1c2c(O)cccc2Cc2cccc(O)c21
inactive: [1] | [2] | [3] | [20] | [4] | [5] | [6] | [7] | [8] | [9] | [10] | [11] | [12] | [13] | [14] | [15] | [17] | [18] | [19]
